Unmarked numbers belong to inactive results. Records with an inconclusive call do not appear. Activity calls are given as the source filed them. Calls follow the shape of the dose curve; as a rule, active = well fitted curve in the direction sought with a large enough effect in the repeat runs; inconclusive = weak or mixed curves; inactive = no such curve, though single readings can be large; an effect the other way counts as inactive or inconclusive.

Consider 11 molecules from PubChem BioAssay (Tox21).

Experiment [1] is described as follows: Caspase-3/7 induction in HepG2 cells by small molecules, qHTS assay (AID 1346978). Also: nearly all actives have a fitted effect of over 15% in size. Summed up:
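Wild-type HepG2 cells, 2,000/well, settled 5 hr at 37 C and 5% CO2, then compound-treated for 17 hr; caspase-3/7 activity read by luminescent Caspase-Glo 3/7 after 30 min at room temperature.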

A short description of experiment [2]: Caspase-3/7 induction in CHO-K1 cells by small molecules, qHTS cell viability counter screen (AID 1346979). Also: nearly all actives have a fitted effect of over 35% in size. In outline:
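CellTiter-Fluor viability check, qHTS format: wild-type CHO-K1, 16hr compound treatment, 1hr reagent incubation, fluorescence read.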
Background: Quantitative high-throughput screening tests each substance at several concentrations.

Experiment [3] in a line: Caspase-3/7 induction in HepG2 cells by small molecules, qHTS cell viability counter screen (AID 1346981). Also: series mostly up to about 92 µM; nearly all actives have a fitted effect of over 30% in size. In outline:
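Fluorescence read-out of live-cell protease activity (CellTiter-Fluor) after 1 hr with reagent. This was measured in the same wells as the caspase-3/7 luminescence, on HepG2 cells exposed to DMSO-dissolved compounds for 16 hr at 37 C.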

The target of experiment [4] is Nuclear receptor subfamily 1 group I member 2 (Homo sapiens) (UniProt O75469). The experiment in a line: Human pregnane X receptor (PXR) small molecule agonists, qHTS assay (AID 1346982). Also: nearly all actives have a fitted effect of over 35% in size. In outline: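 HepG2 PXR-Luc reporter line, 5% charcoal-stripped FBS; 5 hr pre-incubation, compound (DMSO) 24 hr at 37 C/5% CO2; ONE-Glo 30 min RT; luminescence read-out.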
Chain of Nuclear receptor subfamily 1 group I member 2 (Homo sapiens) (O75469 whole entry, looked up): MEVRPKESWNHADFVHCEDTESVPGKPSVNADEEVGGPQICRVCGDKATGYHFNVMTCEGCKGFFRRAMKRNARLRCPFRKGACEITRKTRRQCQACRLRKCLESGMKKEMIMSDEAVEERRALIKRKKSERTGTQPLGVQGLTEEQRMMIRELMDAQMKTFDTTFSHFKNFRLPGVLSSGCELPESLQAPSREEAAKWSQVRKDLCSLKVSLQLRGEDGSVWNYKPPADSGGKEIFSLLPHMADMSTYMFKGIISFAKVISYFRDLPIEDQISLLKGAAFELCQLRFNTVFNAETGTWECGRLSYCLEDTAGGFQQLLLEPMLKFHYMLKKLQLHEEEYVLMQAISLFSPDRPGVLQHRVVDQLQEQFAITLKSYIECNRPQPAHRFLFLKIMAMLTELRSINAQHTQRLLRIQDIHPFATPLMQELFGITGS
In experiment [5] the target is Nuclear receptor subfamily 1 group I member 2 (Rattus norvegicus) (UniProt Q9R1A7). Briefly: Rat pregnane X receptor (rPXR) activation by small molecules, qHTS assay (AID 1346983). Also: nearly all actives have a fitted effect of over 20% in size. The settings on record: rPXR luciferase reporter cells, One-Glo luminescence, 24 h; max activation: active compounds read high. Summed up: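 Cell-based rPXR activation assay: rPXR cells, 2,000 per well, rested 5hr at 37 C, then exposed to compounds in DMSO for 24 hr at 37 C. Luciferase activity read by One-Glo luminescence after 30 min at room temperature.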
Chain of Nuclear receptor subfamily 1 group I member 2 (Rattus norvegicus) (Q9R1A7 whole entry, looked up): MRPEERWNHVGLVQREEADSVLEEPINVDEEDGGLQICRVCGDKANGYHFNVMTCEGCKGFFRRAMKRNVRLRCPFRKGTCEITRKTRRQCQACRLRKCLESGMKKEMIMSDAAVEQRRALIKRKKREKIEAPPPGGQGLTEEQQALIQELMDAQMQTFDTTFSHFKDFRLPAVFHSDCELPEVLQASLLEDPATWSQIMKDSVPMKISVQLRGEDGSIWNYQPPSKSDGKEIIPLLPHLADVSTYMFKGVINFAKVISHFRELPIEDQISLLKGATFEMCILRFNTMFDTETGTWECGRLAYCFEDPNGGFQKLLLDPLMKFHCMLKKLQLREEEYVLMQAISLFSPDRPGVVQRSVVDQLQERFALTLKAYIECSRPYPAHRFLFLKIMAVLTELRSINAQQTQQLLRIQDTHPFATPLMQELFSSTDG

The target of experiment [6] is Nuclear receptor subfamily 1 group I member 2 (Homo sapiens) (UniProt O75469). The experiment in a line: CYP3A4 induction through human pregnane X receptor (PXR) by small molecules, qHTS assay (AID 1346984). Also: nearly all actives have a fitted effect of over 40% in size. In outline:
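HepG2-derived DPX-2 line carrying PXR plus a CYP3A4-promoter luciferase reporter; cells plated 5 hr, compound-exposed 24 hr at 37C. CYP3A4 activity probed with 3uM (final) Luciferin-IPA for 3hr, then luciferase read after One-Glo.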

The target is the same in experiment [7]. The experiment in a line: Human pregnane X receptor (PXR) activation by small molecules, qHTS assay (AID 1346985). Also: nearly all actives have a fitted effect of over 40% in size. In outline: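 DPX-2 cells (HepG2 co-transfected with a PXR response element and a CYP3A4-promoter luciferase construct) were seeded at 2,000 per well, rested 5 hr at 37C, then exposed to DMSO-dissolved compounds for 24 hr. Activation was read as luciferase luminescence.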

The target of experiment [8] is Cytochrome P450 2D6 (Homo sapiens) (UniProt P10635). The experiment in a line: Cytochrome P450 Family 2 Subfamily D Member 6 (CYP2D6) small molecule antagonists: luciferase reporter qHTS assay (AID 1671196). Also: nearly all actives have a fitted effect of over 50% in size. Also: potency is read from the fitted curve at half-maximal effect. In outline:
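Luminogenic proluciferin substrate, CYP2D6 enzyme; 10 min RT preincubation with compound, NADPH regeneration system added, 1 h RT. Stop/detection reagent, 20 min RT, luminescence read (RLU). Signal proportional to CYP activity.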
(Reporter assays use an easily measured gene product as a stand-in for the process of interest.)

In experiment [9] the target is Cytochrome P450 2C19 (Homo sapiens) (UniProt P33261). The experiment in a line: Cytochrome P450 Family 2 Subfamily C Member 19 (CYP2C19) small molecule antagonists: luciferase reporter qHTS assay (AID 1671197). Also: nearly all actives have a fitted effect of over 65% in size. Also: potency is read from the fitted curve at half-maximal effect. In outline:
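First, compounds are pinned into enzyme-substrate mix and held 10 min at room temperature. Second, NADPH regeneration solution is added and plates incubate 1 h at 37C. Third, detection reagent is added and luminescence read after 20 min.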

Experiment [10] concerns the target Cytochrome P450 2C9 (Homo sapiens) (UniProt P11712). Briefly: Cytochrome P450 Family 2 Subfamily C Member 9 (CYP2C9) small molecule antagonists: luciferase reporter qHTS assay (AID 1671198). Also: series mostly up to about 120 µM; nearly all actives have a fitted effect of over 50% in size. In outline: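 P450-Glo proluciferin substrate with CYP2C9 enzyme; 10 min RT preincubation, then NADPH regeneration 1 h at 37C; luciferin detection reagent 20 min RT, luminescence in relative luminescence units.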

For experiment [11], the target named is Cytochrome P450 1A2 (Homo sapiens) (UniProt P05177). Briefly: Cytochrome P450 Family 1 Subfamily A Member 2 (CYP1A2) small molecule antagonists: luciferase reporter qHTS assay (AID 1671199). Also: nearly all actives have a fitted effect of over 50% in size. Also: potency is read from the fitted curve at half-maximal effect. In outline:
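Luminescence readout (relative luminescence units) after luciferin detection reagent, 20 min RT. Preceded by 1 h room-temperature CYP1A2 reaction with NADPH regeneration solution following 10 min compound preincubation with enzyme and proluciferin substrate. Furafylline positive control.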

The target of experiment [12] is Voltage-gated inwardly rectifying potassium channel KCNH2 (Homo sapiens) (UniProt Q12809). Briefly: Human Ether-a-go-go-Related Gene (hERG) channel small molecule antagonists: fluorescence cell-based qHTS assay (AID 1671200).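 Also: hERG-expressing U2OS cells given a thallium stimulus after FluxOR II dye loading; series mostly up to about 77 µM; nearly all actives have a fitted effect of over 50% in size.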 Summed up:
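Kinetic two-minute fluorescence traces, sampled at 1 s, were collected following thallium stimulus of U2OS cells (1000 per well) that had been cultured overnight at 37 C and loaded with FluxOR II.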
In general terms: The hERG channel carries a current that helps repolarise heart muscle cells.

Experiment [13] deals with Cytochrome P450 3A4 (Homo sapiens) (UniProt P08684). The experiment in a line: Cytochrome P450 Family 3 Subfamily A Member 4 (CYP3A4) small molecule antagonists: luciferase reporter qHTS assay (AID 1671201). Summed up:
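Proluciferin-to-luciferin conversion by CYP3A4, NADPH-regenerated, 1 h RT; luminescence read as RLU. Ketoconazole as control.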

Experiment [14] can be described thus: Caspase-3/7 induction in CHO-K1 cells by small molecules, qHTS assay (AID 1346980). Also: nearly all actives have a fitted effect of over 15% in size. Summed up:
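Wild-type CHO-K1 cells exposed to compounds for 17hr at 37 C, 5% CO2. Caspase-3/7 activity then measured by Caspase-Glo 3/7 luminescence after 30min at room temperature.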
% is scaled to controls: 0 for no effect and ±100 for the full control effect.

Chain of Cytochrome P450 2D6 (Homo sapiens) (P10635 whole entry, looked up): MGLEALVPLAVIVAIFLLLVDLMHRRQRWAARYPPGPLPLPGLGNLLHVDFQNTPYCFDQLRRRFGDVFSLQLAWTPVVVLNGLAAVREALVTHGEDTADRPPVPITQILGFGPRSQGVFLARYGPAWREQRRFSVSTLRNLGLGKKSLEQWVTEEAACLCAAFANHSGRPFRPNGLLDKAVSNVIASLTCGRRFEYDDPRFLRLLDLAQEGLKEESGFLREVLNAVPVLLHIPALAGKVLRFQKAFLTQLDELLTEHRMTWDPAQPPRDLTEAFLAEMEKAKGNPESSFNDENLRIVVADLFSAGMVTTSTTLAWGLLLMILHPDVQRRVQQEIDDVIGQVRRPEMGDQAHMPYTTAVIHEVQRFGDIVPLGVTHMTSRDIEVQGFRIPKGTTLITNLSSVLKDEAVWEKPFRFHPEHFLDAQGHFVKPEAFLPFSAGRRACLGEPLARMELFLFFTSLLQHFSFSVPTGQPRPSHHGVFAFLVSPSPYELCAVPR
Chain of Cytochrome P450 2C19 (Homo sapiens) (P33261 whole entry, looked up): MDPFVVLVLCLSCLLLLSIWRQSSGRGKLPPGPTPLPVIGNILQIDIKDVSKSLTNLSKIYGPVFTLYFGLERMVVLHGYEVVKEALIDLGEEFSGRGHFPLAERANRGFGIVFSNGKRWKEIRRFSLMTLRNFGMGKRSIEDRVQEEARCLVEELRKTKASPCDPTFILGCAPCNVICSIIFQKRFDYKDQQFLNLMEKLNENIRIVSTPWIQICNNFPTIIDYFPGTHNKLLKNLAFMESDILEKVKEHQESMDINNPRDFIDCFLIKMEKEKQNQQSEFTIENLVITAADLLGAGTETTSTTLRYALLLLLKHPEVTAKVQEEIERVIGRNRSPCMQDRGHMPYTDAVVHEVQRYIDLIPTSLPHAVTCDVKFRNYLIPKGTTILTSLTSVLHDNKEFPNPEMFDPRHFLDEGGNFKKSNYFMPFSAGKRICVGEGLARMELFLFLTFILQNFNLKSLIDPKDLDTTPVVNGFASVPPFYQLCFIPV
Chain of Cytochrome P450 3A4 (Homo sapiens) (P08684 whole entry, looked up): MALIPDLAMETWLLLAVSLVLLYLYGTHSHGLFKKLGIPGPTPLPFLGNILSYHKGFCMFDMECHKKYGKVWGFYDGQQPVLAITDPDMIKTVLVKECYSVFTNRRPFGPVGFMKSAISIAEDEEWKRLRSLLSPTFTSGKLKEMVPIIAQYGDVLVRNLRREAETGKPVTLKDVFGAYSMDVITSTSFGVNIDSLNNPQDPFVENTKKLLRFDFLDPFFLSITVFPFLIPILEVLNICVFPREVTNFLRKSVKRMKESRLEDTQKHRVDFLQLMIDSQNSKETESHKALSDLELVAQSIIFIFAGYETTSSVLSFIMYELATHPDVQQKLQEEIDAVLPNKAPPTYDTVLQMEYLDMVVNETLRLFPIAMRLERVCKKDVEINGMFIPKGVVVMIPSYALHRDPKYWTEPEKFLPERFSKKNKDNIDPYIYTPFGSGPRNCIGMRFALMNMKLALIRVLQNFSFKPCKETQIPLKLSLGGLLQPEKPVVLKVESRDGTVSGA
Chain of Cytochrome P450 1A2 (Homo sapiens) (P05177 whole entry, looked up): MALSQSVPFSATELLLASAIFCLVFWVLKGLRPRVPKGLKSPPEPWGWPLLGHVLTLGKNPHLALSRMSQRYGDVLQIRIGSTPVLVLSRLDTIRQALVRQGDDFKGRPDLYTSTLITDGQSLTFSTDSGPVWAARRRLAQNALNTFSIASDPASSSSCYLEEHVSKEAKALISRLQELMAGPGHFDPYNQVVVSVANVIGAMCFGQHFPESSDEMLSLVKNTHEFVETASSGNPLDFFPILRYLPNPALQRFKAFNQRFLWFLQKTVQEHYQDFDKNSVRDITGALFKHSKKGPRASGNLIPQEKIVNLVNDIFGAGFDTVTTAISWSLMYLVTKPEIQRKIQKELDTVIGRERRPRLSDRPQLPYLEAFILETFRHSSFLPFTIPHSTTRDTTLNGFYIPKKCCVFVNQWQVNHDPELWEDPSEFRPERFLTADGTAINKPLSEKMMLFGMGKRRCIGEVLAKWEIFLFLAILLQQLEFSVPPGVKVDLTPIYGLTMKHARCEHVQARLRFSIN
Chain of Cytochrome P450 2C9 (Homo sapiens) (P11712 whole entry, looked up): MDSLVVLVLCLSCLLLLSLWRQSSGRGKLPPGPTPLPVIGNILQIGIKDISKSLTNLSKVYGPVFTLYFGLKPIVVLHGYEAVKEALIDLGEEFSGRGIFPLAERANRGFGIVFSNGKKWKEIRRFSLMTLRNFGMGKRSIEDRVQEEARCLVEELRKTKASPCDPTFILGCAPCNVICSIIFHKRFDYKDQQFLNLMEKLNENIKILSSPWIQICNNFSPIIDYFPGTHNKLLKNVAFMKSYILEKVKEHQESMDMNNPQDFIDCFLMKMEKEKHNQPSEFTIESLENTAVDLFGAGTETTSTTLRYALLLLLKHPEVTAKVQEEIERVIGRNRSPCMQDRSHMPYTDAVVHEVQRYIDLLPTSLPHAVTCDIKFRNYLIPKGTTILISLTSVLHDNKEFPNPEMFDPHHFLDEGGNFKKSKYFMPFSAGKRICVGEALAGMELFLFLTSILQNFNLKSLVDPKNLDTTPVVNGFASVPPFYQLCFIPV
Chain of Voltage-gated inwardly rectifying potassium channel KCNH2 (Homo sapiens) (Q12809 whole entry, looked up): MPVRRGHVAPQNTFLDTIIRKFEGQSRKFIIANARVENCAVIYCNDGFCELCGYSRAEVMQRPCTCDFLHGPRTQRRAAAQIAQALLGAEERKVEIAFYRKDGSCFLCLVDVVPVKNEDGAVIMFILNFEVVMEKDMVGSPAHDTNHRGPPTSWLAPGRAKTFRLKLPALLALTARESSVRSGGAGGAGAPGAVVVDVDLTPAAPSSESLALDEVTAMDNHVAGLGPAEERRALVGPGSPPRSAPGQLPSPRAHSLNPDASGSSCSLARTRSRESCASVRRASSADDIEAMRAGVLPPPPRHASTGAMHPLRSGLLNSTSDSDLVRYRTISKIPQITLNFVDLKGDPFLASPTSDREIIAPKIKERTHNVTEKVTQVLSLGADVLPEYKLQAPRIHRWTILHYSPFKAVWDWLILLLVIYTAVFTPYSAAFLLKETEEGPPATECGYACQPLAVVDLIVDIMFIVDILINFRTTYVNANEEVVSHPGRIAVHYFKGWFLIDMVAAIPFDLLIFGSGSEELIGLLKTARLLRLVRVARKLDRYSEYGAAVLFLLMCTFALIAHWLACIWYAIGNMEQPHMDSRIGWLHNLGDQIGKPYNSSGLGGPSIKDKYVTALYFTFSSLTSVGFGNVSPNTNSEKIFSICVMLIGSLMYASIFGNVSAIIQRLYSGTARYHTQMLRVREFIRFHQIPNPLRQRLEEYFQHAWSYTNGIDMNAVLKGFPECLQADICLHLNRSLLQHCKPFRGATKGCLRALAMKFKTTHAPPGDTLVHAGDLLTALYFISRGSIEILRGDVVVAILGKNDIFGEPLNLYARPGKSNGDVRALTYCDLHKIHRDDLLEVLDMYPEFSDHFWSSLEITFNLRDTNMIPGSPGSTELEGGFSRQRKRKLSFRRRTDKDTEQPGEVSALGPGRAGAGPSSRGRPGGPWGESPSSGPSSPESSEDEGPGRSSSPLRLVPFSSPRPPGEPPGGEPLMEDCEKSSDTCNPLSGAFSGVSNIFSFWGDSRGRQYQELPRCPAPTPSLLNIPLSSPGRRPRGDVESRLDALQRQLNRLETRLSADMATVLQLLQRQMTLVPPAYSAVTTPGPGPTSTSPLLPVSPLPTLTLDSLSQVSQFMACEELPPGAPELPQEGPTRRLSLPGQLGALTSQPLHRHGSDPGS

For the molecule `CN(C)C(=O)Oc1ccc[n+](C)c1`, the call in experiment [1] was inactive. For the same molecule, the Potency entry in experiment [2], in experiment [3], in experiment [4], in experiment [6], in [7] and in experiment [8] was “inactive” each time. In addition, the Potency result in [9], in experiment [10], in [11], in experiment [12] and in [13] was “inactive” throughout. Further, the max activation in [5] is -1.23%.

As for `CCCC[N+](C)(CCCC)CCCC`, the outcome in experiment [1] and in experiment [14] was inactive. The Potency entry in [2], in [3], in [9], in [10], in experiment [11] and in [13] was “inactive” each time. Moreover, in experiment [8], the Potency is 2.77 µM (active).

With `CCCCCCCCCCCCCCC(=O)O`, the result in experiment [1] and in experiment [14] was inactive. For the same molecule, the Potency entry in experiment [2], in [3], in experiment [8], in experiment [10] and in experiment [13] was “inactive” throughout.

As for `Nc1c2c(nc3c1CCC3)CCCC2`, the molecule was called inactive in [1]. For the same molecule, the Potency result in [2], in [3], in experiment [4], in experiment [6], in experiment [7] and in [9] was “inactive” in each case. The Potency entry in experiment [10], in experiment [11] and in [13] was “inactive” in each case. The max activation in experiment [5] is -1.69%. Besides, the Potency in experiment [8] was 8.71 µM (active).

As for `CC/C=C\CCOC(C)OCC` (stereo not drawn), the call in experiment [1] and in experiment [14] was inactive. Moreover, the Potency result in experiment [2], in experiment [4], in experiment [8], in experiment [9], in [10] and in experiment [12] was “inactive” in each case. In addition, the Potency entry in [13] is “inactive”.

Take `CCCCN(CCC(=O)OCC)C(C)=O`: the outcome in experiment [1] and in [14] was inactive. The Potency entry in experiment [2], in experiment [3], in experiment [8], in [10], in experiment [12] and in [13] was “inactive” each time. For the same molecule, the Potency in experiment [9] was 35.6 µM (active).

As for `CC(C)(C)C(=O)Oc1ccc(S(=O)(=O)Nc2ccccc2C(=O)NCC(=O)O)cc1`, the molecule was classed as inactive in experiment [1]. The Potency result in experiment [2], in experiment [3], in [4], in experiment [6], in [7] and in experiment [8] was “inactive” throughout. The Potency entry in experiment [9], in experiment [11], in [12] and in [13] was “inactive” throughout. Also, the max activation in experiment [5] is -2.02%.

As to `C=CCOCC(O)CO` (stereo not drawn), the call in experiment [1] and in experiment [14] was inactive. Moreover, the Potency result in experiment [2], in [3], in experiment [8], in experiment [9], in experiment [10] and in experiment [11] was “inactive” each time. Besides, the Potency result in experiment [12] and in experiment [13] was “inactive” each time.

Take `CC(C)c1ccc2ncccc2c1`: the call in [1] and in [14] was inactive. The Potency result in experiment [2], in experiment [3], in experiment [8], in [9], in experiment [10] and in experiment [13] was “inactive” throughout. For the same molecule, in experiment [11], the Potency was 63.3 µM (active).

For the molecule `CCOC(=O)c1ccccc1`, the outcome in experiment [1] and in experiment [14] was inactive. Further, the Potency result in [2], in [3], in experiment [8], in experiment [9], in [10] and in experiment [11] was “inactive” each time. For the same molecule, in experiment [13], the Potency entry was “inactive”.

Regarding `CN(C)CCCN(C)CCCN(C)C`, the molecule was called inactive in [1] and in [14]. The Potency result in experiment [2], in experiment [3], in experiment [8], in experiment [9], in [10] and in experiment [12] was “inactive” each time. Moreover, in experiment [13], the Potency entry is “inactive”.
